The source of these data is PubChem BioAssay (NCI).

Test systems include NCI-H23 lung; NCI-H226 lung; HOP-62 NSCLC; NCI-H460 lung; HOP-92 NSCLC; NCI-H522 lung; A549/ATCC NSCLC; 786-0 renal; COLO 205 colon; DU-145 prostate; K-562 leukemia; MDA-MB-231 breast; RXF 393 renal; SF-268 CNS; UACC-257 melanoma; M14 melanoma; SF-295 CNS; SF-539 CNS; MALME-3M melanoma.
Holding throughout (assay): NCI-60 one-dose screen, 48 h (100 = growth as untreated, 0 = no growth, -100 = all killed)
Details in all cases: 10 µM

The panel holds about 83,000 compounds, 20% with a hit somewhere; the sample as a whole holds those more often.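 The endpoint reported here, percent growth, reads 100 for growth as untreated, 0 for no net growth and -100 for all cells dead.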 A number with no mark means an inactive call. Calls of active or inactive are those of the source. Rule for the calls: active = growth percent below 10; inactive = the rest.

As to `Cc1nn(-c2ccccc2)c2nc(Cl)c(C=O)c(-c3ccccc3)c12`, the growth with NCI-H23 lung was 80.6%; with NCI-H226 lung it was 93.3%; with HOP-62 NSCLC, 115%; in the assay with NCI-H460 lung, 94%; in the assay with HOP-92 NSCLC it was 65.7%; in the assay on NCI-H522 lung it was 106%. Besides, the growth with A549/ATCC NSCLC was 78.3%; in the assay on 786-0 renal, 94.5%; with COLO 205 colon, 121%; in the assay on DU-145 prostate, 101%; in the assay on K-562 leukemia, 77.3%; with MDA-MB-231 breast, 96.5%. Also, the growth in the assay on RXF 393 renal is 105%; in the assay on SF-268 CNS, 90.2%; in the assay with UACC-257 melanoma, 98.3%; in the assay on M14 melanoma it was 111%.

`Cc1c(C(N)=O)sc2c1c(=O)n(Cc1ccccc1)c1nnc(-c3ccc(Br)cc3)n21`: the growth was 39% in the assay on NCI-H23 lung; 26.6% in the assay on NCI-H226 lung; 37.7% in the assay with HOP-62 NSCLC; 4.4% (active) in the assay with NCI-H460 lung; 43.4% in the assay on HOP-92 NSCLC; 47.9% in the assay with NCI-H522 lung. The growth in the assay with A549/ATCC NSCLC is 10.1%; with 786-0 renal it was -15.5% (active); in the assay with COLO 205 colon, 16.8%; in the assay with DU-145 prostate, 31.7%; with MDA-MB-231 breast, 18.8%; in the assay with RXF 393 renal, 15.9%. Besides, the growth with SF-268 CNS is 29.4%; in the assay on SF-295 CNS, 15.8%; in the assay on SF-539 CNS, 13.1%; in the assay with UACC-257 melanoma, -0.619% (active); with M14 melanoma, -22.5% (active).

Turning to `COc1cc(C2CC(c3ccc4c(c3)OCO4)=NN2c2ccccc2)cc(OC)c1OC` (configuration not stated), the growth with NCI-H23 lung is 93.9%; in the assay with NCI-H226 lung it was 102%; with HOP-62 NSCLC, 104%; in the assay on NCI-H460 lung it was 103%; with HOP-92 NSCLC, 84.1%; in the assay on NCI-H522 lung, 73.4%. In addition, the growth with A549/ATCC NSCLC is 98.5%; with 786-0 renal, 95.9%; with COLO 205 colon, 86.8%; in the assay with DU-145 prostate it was 107%; in the assay with K-562 leukemia it was 48.8%; in the assay with MDA-MB-231 breast, 82.2%. The growth in the assay on RXF 393 renal was 106%; with SF-268 CNS it was 83.6%; in the assay with SF-295 CNS it was 91.2%; in the assay on UACC-257 melanoma it was 90.3%; with M14 melanoma, 91.6%.

With `O=C1C=C(Nc2cccc(Br)c2)c2ccccc2C1=O`, the growth in the assay with NCI-H23 lung was 41.1%; in the assay with NCI-H226 lung it was 91.3%; with HOP-62 NSCLC, 41.9%; in the assay with NCI-H460 lung it was 12.7%; in the assay with HOP-92 NSCLC it was 39.1%; in the assay on NCI-H522 lung, 27.3%. The growth with A549/ATCC NSCLC is 16.7%; in the assay on 786-0 renal it was 60.2%; with COLO 205 colon, 104%; with DU-145 prostate, 22.4%; in the assay with K-562 leukemia it was 21.4%; with MALME-3M melanoma, 47.2%. Further, the growth is 54.6% with MDA-MB-231 breast; 31.8% with RXF 393 renal; 58% with SF-268 CNS; 15% in the assay with SF-539 CNS; 79.4% in the assay with UACC-257 melanoma; 14.4% in the assay on M14 melanoma.

On to `Nc1nc(N)c(N)c(Nc2ccc(CCO)cc2)n1`, for which the growth in the assay on NCI-H23 lung is 98.3%; in the assay with NCI-H226 lung, 96.2%; with HOP-62 NSCLC, 95.6%; in the assay with NCI-H460 lung it was 108%; in the assay with HOP-92 NSCLC, 118%; in the assay on NCI-H522 lung, 91.9%. In addition, the growth in the assay with A549/ATCC NSCLC is 102%; in the assay on 786-0 renal, 109%; in the assay on COLO 205 colon, 95.5%; in the assay on DU-145 prostate, 102%; with MDA-MB-231 breast, 95.3%; in the assay with RXF 393 renal it was 109%. In addition, the growth in the assay with SF-268 CNS is 103%; with SF-295 CNS, 105%; with SF-539 CNS, 111%; in the assay with UACC-257 melanoma, 103%; with M14 melanoma, 97.2%.

With `COc1cc2cc(Oc3ccc(NC(=O)Nc4ccc(Cl)c(Cl)c4)cc3)c(C)nc2cc1OC`, the growth is 8.26% (active) in the assay with NCI-H23 lung; 7.74% (active) with NCI-H226 lung; 55.2% with HOP-62 NSCLC; 3.68% (active) in the assay with NCI-H460 lung; -13.7% (active) in the assay on NCI-H522 lung; 4.35% (active) with A549/ATCC NSCLC. The growth in the assay on 786-0 renal was 20.3%; in the assay with COLO 205 colon, 4.03% (active); with DU-145 prostate it was 24.8%; with K-562 leukemia, 12.7%; with MALME-3M melanoma it was 14.9%; in the assay with MDA-MB-231 breast it was 47.8%. Also, the growth in the assay on RXF 393 renal was 22.3%; in the assay with SF-268 CNS it was 43.7%; in the assay with SF-295 CNS it was 0.689% (active); in the assay with SF-539 CNS, 38.5%; in the assay on UACC-257 melanoma, 1.38% (active); in the assay on M14 melanoma, 25.8%.

Turning to `Cc1cc(Cl)ccc1Nc1nc(C(F)(F)F)ccc1C(=O)N/N=C/c1cccc(O)c1`, the growth is 43.8% in the assay on NCI-H23 lung; 38.8% with NCI-H226 lung; 44.2% with HOP-62 NSCLC; 30.9% in the assay on NCI-H460 lung; 48.1% with HOP-92 NSCLC; 40.2% in the assay on NCI-H522 lung. Besides, the growth in the assay on 786-0 renal was -30.6% (active); with COLO 205 colon, 28.2%; with K-562 leukemia, 20.7%; in the assay on MDA-MB-231 breast, 39.7%; with SF-268 CNS, 39.3%; with SF-295 CNS, 6.71% (active). The growth with SF-539 CNS is 23.5%; in the assay on UACC-257 melanoma it was 44.1%; in the assay on M14 melanoma it was 43.9%.

With `CC(=O)Nc1ccc(CC[C@H]2CCC/C=C/[C@@H]3C[C@H](O)C[C@H]3[C@H](O)/C=C/C(=O)O2)cc1`, the growth in the assay with NCI-H23 lung was -19% (active); with NCI-H226 lung, 10.1%; in the assay on HOP-62 NSCLC, 15.7%; with NCI-H460 lung it was 13.3%; in the assay with HOP-92 NSCLC it was -15% (active); with NCI-H522 lung, -39.3% (active). Moreover, the growth is 11.9% with A549/ATCC NSCLC; 22.9% with DU-145 prostate; 15.3% in the assay with K-562 leukemia; -7.38% (active) with MALME-3M melanoma; -88.4% (active) with MDA-MB-231 breast; -32.1% (active) with RXF 393 renal. Further, the growth in the assay on SF-268 CNS was 13.8%; in the assay with SF-295 CNS, 16.9%; in the assay on SF-539 CNS, 25.3%; with UACC-257 melanoma it was -3.78% (active); in the assay on M14 melanoma, 9.87% (active).

For `COC1=CC(=O)OC(c2ccc(OC)cc2)C1` (configuration not stated), the growth with NCI-H23 lung was 89.2%; in the assay with NCI-H226 lung, 110%; in the assay with HOP-62 NSCLC it was 105%; in the assay on NCI-H460 lung, 109%; with HOP-92 NSCLC it was 98.1%; in the assay on A549/ATCC NSCLC it was 108%. Also, the growth is 109% in the assay on 786-0 renal; 108% in the assay with COLO 205 colon; 113% with DU-145 prostate; 130% in the assay on K-562 leukemia; 100% in the assay on MDA-MB-231 breast; 113% with RXF 393 renal. Further, the growth with SF-268 CNS is 96.5%; with SF-295 CNS it was 91.7%; with SF-539 CNS it was 104%; with UACC-257 melanoma, 104%; with M14 melanoma, 122%.
